Laboratory results from PubChem BioAssay (EPA / NIEHS).
Activity calls are given as the source filed them. How the source made its calls: active means hit-call score of the fitted dose curve at least 0.9, where 1 is the maximum; inactive means score below 0.9.

Test: ATG_M_32_CIS: Attagene CIS-FACTORIAL HepG2 Assay for M32 Transcription Factor (Internal Marker) (AID 2282949);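 further: background control marker of the multiplexed CIS panel rather than a real target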
Conditions: HepG2 Attagene cis-factorial M32 reporter, mRNA; actives raise or lower the signal
In short: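 HepG2 cells transiently transfected with multiplexed cis-regulated reporter units, dosed 24 h. Reporter mRNA quantified by RT-PCR, 6-FAM labelling, HpaI digestion and capillary electrophoresis; bidirectional fit vs DMSO.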
With COc1cc(-c2nc(NC(=O)c3cc4cc(C)cc(C)c4n3CC(=O)O)sc2CCC2CCCCC2)c(OC)cc1Cl the outcome was “inactive”. In the case of CCCCCCCCCCCC(=O)OC, the outcome is reported as “inactive”. With COCCOCCOC the outcome was “inactive”. With CCCCCCCCCCO the outcome was “inactive”. With CCOC(=O)C(C)(C)Oc1ccc(Cl)cc1 the outcome was “inactive”. With CC(CO)OC(C)CO (centres undefined) (tested in a mixture with another compound) the outcome was “inactive”. In the case of CCc1c(C(=O)NN2CCCCC2)nn(-c2ccc(Cl)cc2Cl)c1-c1ccc(Br)cc1, the outcome is reported as “inactive”. In the case of CNC(=O)[C@H]1O[C@@H](n2cnc3c(NCc4cc(Cl)ccc4OCc4cc(C)no4)ncnc32)[C@H](O)[C@@H]1N, the outcome is reported as “inactive”. For C[Si]1(C)O[Si](C)(C)O[Si](C)(C)O[Si](C)(C)O1, the outcome was “inactive”. In the case of CCCCc1ccc2c(n1)[C@@H](c1ccc(OC)cc1C[C@H](C)C(=O)O)[C@H](C(=O)O)[C@H]2c1ccc2c(c1)OCO2, the outcome is reported as “inactive”. With O=C(O)CCCCC(=O)O the outcome was “inactive”. In the case of CCCCN(CCCC)CCCC, the outcome is reported as “inactive”. With CN[C@H]1CC[C@@H](c2ccc(Cl)c(Cl)c2)c2ccc(S(N)(=O)=O)cc21 the outcome was “inactive”. In the case of Cc1cc(=O)[nH]c(=S)[nH]1, the outcome is reported as “inactive”. With Cc1nc(-c2ccc3c(c2)CCN(CCC2CCC(NC(=O)/C=C/c4ccc(F)cc4)CC2)CC3)no1 (centres undefined) the outcome was “inactive”. With Cc1ccc(Cl)cc1 the outcome was “inactive”. For NC(=O)Cn1c(=O)cc(CCN2CCN(c3nccc4sccc34)CC2)c2ccc(F)cc21, the outcome was “inactive”. With Cc1ccccc1Cl the outcome was “inactive”. In the case of COc1cc(/C=C/C(=O)CC(=O)/C=C/c2ccc(O)c(OC)c2)ccc1O, the outcome is reported as “inactive”. With Nc1nc(N)c2nc(CNc3ccc(C(=O)N[C@@H](CCC(=O)O)C(=O)O)cc3)cnc2n1 the outcome was “inactive”. In the case of COc1cc(S(=O)(=O)O)c(C)cc1N=Nc1c(O)ccc2cc(S(=O)(=O)O)ccc12, the outcome is reported as “inactive”. With CN1CCN(Cc2cc(-c3ccc4[nH]c(=O)oc4c3)co2)[C@@H](c2ccc(F)cc2)C1 the outcome was “inactive”. With FC(F)(F)C(F)(F)C(F)(F)C(F)(F)C(F)(F)C(F)(F)CCI the outcome was “inactive”. For Cc1nc(C)nc(N2C[C@@H](C)N(c3ccnc([C@@H](C)O)n3)[C@@H](C)C2)n1, the outcome was “inactive”. With NS(=O)(=O)c1cc2c(cc1Cl)NCNS2(=O)=O the outcome was “inactive”. With Cc1c(C(=O)O)c(O)cc2c1C(=O)c1c(O)c([C@@H]3O[C@H](CO)[C@@H](O)[C@H](O)[C@H]3O)c(O)c(O)c1C2=O the outcome was “inactive”. For Cc1cc(NC(=O)C(=O)O)cc(C)c1Oc1ccc(O)c2c1CCC2, the outcome was “inactive”. In the case of O=C(O)Cc1ccccc1Nc1c(Cl)cccc1Cl, the outcome is reported as “inactive”. With O=c1[nH]cc(F)c(=O)[nH]1 the outcome was “inactive”.
